The values below come from PubChem BioAssay (Tox21).

Experiment [1] can be described thus: qHTS assay to test for compound auto fluorescence at 535 nm (green) in HEK293 cells (AID 720680). In general terms: qHTS replaces the single test concentration by a dilution series.
Experiment [2] is described as follows: qHTS assay to test for compound auto fluorescence at 460 nm (blue) in HEK293 cell free culture (AID 720681). The essentials:
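Compounds were added to cell-free DMEM with 10% FBS and fluorescence read directly. The blue channel used 405 nm excitation and 460 nm emission, with triamterene as the reference fluorophore.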

Experiment [3] is described as follows: qHTS assay to test for compound auto fluorescence at 535 nm (green) in HEK293 cell free culture (AID 720682). Put shortly: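 Using fluorescein as calibrant, autofluorescence was quantified at 485/535 nm in cell-free DMEM containing 10% FBS after pintool addition of compound or vehicle.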
Experiment [4] can be described thus: qHTS assay to test for compound auto fluorescence at 590 nm (red) in HEK293 cell free culture (AID 720683). Put shortly:
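Cell-free wells of DMEM with 10% FBS received compound, and intrinsic fluorescence was read at excitation/emission 540/590 nm. Values expressed as equivalence to Rose Bengal sodium.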

Experiment [5] is described as follows: qHTS assay to test for compound auto fluorescence at 460 nm (blue) in HepG2 cell free culture (AID 720685). The essentials:
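Compound (23 nL) or DMSO pinned into cell-free MEM with 10% FBS; blue fluorescence read at 405/460 nm excitation/emission, expressed as auto-fluorescence equivalency to triamterene.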

Experiment [6] is described as follows: qHTS assay to test for compound auto fluorescence at 535 nm (green) in HepG2 cell free culture (AID 720686).
Experiment [7] is described as follows: qHTS assay to test for compound auto fluorescence at 460 nm (blue) in HepG2 cells (AID 720687). Put shortly: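 HepG2 cells in MEM with 10% FBS, attached overnight at 37 C, were exposed to compound or DMSO for 1 hr at 37 C, 5% CO2. Blue fluorescence was read at 405/460 nm, with triamterene as reference fluorophore.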
The nature of experiment [8]: qHTS assay to identify small molecule antagonists of the glucocorticoid receptor (GR) signaling pathway - cell viability counter screen (AID 720693). Further: nearly all actives have a fitted effect of over 55% in size. Further: potency means the concentration at half of the fitted maximal effect.
Experiment [9] in a line: qHTS assay for identifying genotoxic compounds that show differential cytotoxicity against isogenic chicken DT40 cell lines with known DNA damage response pathways - wild type cell line (AID 743012). Further: nearly all actives have a fitted effect of over 60% in size. Further: potency means the concentration at half of the fitted maximal effect. Put shortly: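 Quantitative HTS on parental DT40 cells: 40 h compound treatment at 37 C/5% CO2, with viability then determined by CellTiter-Glo luminescence. Values serve as the DNA repair-proficient reference for differential cytotoxicity.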

A short description of experiment [10]: qHTS assay for identifying genotoxic compounds that show differential cytotoxicity against isogenic chicken DT40 cell lines with known DNA damage response pathways - Rev3 mutant cell line (AID 743014). Further: nearly all actives have a fitted effect of over 55% in size. Further: potency means the concentration at half of the fitted maximal effect.
Experiment [11] can be described thus: qHTS assay for identifying genotoxic compounds that show differential cytotoxicity against isogenic chicken DT40 cell lines with known DNA damage response pathways - Rad54/Ku70 mutant cell line (AID 743015). Further: nearly all actives have a fitted effect of over 60% in size. Further: potency means the concentration at half of the fitted maximal effect.
Experiment [12] can be described thus: qHTS assay to identify small molecule antagonists of the androgen receptor (AR) signaling pathway - cell viability counter screen (AID 743033; further: nearly all actives have a fitted effect of over 45% in size; further: potency means the concentration at half of the fitted maximal effect).
Experiment [13] can be described thus: qHTS assay to identify small molecule antagonists of the androgen receptor (AR) signaling pathway using the MDA cell line - cell viability counter screen (AID 743041; further: nearly all actives have a fitted effect of over 45% in size; further: potency means the concentration at half of the fitted maximal effect). The essentials:
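Same-well cytotoxicity was assessed by CellTiter-Fluor in MDA-kb2 AR-luc cells after 16 h of compound treatment under R1881 agonism.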

For experiment [14], the target named is Glucocorticoid receptor (Homo sapiens) (UniProt P04150). The experiment in a line: qHTS assay to identify small molecule agonists of the glucocorticoid receptor (GR) signaling pathway (AID 720691; active means well fitted activation curve with a large enough effect in the signal ratio in the repeat runs, not every such curve was filed as active; the % refers to the signal ratio). Put shortly: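 Beta-lactamase reporter activity, read as fluorescence intensity, was measured in GR-bla HeLa cells exposed to compounds for 18 h at 37 C and then loaded with LiveBLAzer B/G FRET substrate for 2 h at room temperature.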
Sequence of Glucocorticoid receptor (Homo sapiens) (P04150 whole entry, looked up): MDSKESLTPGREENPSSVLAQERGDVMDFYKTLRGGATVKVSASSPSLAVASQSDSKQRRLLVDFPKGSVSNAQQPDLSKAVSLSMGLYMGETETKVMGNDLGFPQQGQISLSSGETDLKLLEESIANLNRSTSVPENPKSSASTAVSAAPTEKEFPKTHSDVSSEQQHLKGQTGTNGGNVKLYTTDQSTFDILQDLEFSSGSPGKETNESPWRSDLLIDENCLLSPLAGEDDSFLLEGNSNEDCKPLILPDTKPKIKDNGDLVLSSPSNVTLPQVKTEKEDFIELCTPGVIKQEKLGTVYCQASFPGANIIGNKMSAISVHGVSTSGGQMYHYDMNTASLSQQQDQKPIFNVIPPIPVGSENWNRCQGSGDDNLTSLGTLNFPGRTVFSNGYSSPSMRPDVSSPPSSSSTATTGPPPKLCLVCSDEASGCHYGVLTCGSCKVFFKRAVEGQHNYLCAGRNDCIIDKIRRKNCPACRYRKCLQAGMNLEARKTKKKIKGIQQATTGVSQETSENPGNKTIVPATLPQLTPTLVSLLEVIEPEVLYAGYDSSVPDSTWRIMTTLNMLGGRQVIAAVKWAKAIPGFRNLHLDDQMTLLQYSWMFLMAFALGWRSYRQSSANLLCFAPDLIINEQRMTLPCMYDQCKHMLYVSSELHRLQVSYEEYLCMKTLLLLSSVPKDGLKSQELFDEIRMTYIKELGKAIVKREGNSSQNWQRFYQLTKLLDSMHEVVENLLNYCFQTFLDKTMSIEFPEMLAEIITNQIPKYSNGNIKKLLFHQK

Experiment [15] shares this target. The experiment in a line: qHTS assay to identify small molecule antagonists of the glucocorticoid receptor (GR) signaling pathway (AID 720692; active means well fitted inhibition curve with a large enough effect in the signal ratio in the repeat runs, not every such curve was filed as active; the % refers to the signal ratio). The essentials:
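Fluorescence from cleaved LiveBLAzer B/G FRET substrate reports GRE-driven beta-lactamase in HeLa cells; compounds are tested against 5 nM dexamethasone (final) over 18 h at 37 C, substrate incubation 2 h at room temperature.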

The target in experiment [16] is Androgen receptor (Homo sapiens) (UniProt P10275). The experiment in a line: qHTS assay to identify small molecule antagonists of the androgen receptor (AR) signaling pathway (AID 743035; active means well fitted inhibition curve with a large enough effect in the signal ratio in the repeat runs, not every such curve was filed as active; the % refers to the signal ratio). The essentials:
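Cell line: GeneBLAzer AR-UAS-bla GripTite (HEK293). Stimulus: R1881 added after compound. Exposure: 16 h, 37C, 5% CO2. Readout: LiveBLAzer B/G FRET fluorescence after 2 h at room temperature.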

For experiment [17] the target is unchanged. The experiment in a line: qHTS assay to identify small molecule agonists of the androgen receptor (AR) signaling pathway (AID 743036; active means well fitted activation curve with a large enough effect in the signal ratio in the repeat runs, with a control signal flat, not every such curve was filed as active; the % refers to the signal ratio). The essentials: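 In this Tox21 qHTS, 2,000 HEK293 AR-bla cells per well were incubated with compounds for 16 h at 37C and 5% CO2. Fluorescence intensity was recorded 2 h after adding LiveBLAzer B/G FRET substrate at room temperature.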

For experiment [18] the target is unchanged. In words: qHTS assay to identify small molecule agonists of the androgen receptor (AR) signaling pathway using the MDA cell line (AID 743040; further: nearly all actives have a fitted effect of over 20% in size). Put shortly: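 Human breast carcinoma MDA-kb2 reporter cells (MMTV-luc, AR/GR elements) were treated for 16 h at 37C in 0% CO2 following a 5 h settling period. Signal was quantified by ONE-Glo luminescence.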
Experiment [19] has the same target. In words: qHTS assay to identify small molecule antagonists of the androgen receptor (AR) signaling pathway using the MDA cell line (AID 743042; further: nearly all actives have a fitted effect of over 55% in size; further: potency means the concentration at half of the fitted maximal effect). The essentials:
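MDA-kb2 breast carcinoma cells carrying MMTV-luciferase (AR/GR responsive) were co-treated with compounds and the agonist R1881 for 16 h at 37C. Inhibition read as ONE-Glo luminescence; CellTiter-Fluor fluorescence measured in parallel for cytotoxicity.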

Where “and” joins values, the source holds several entries; their conditions need not be identical. Identical values can stand only once. Inconclusive results are not listed. Where a structure was tested more than once in an assay, its records may differ in their call. Calls of active or inactive are those of the source. Unless noted, the call rests on the fitted dose curve; in most records, active means well fitted curve in the direction sought with a large enough effect in the repeat runs; inconclusive means weak or mixed curves; inactive means no such curve, though single readings can be large; an effect the other way counts as inactive or inconclusive.

Sequence of Androgen receptor (Homo sapiens) (P10275 whole entry, looked up): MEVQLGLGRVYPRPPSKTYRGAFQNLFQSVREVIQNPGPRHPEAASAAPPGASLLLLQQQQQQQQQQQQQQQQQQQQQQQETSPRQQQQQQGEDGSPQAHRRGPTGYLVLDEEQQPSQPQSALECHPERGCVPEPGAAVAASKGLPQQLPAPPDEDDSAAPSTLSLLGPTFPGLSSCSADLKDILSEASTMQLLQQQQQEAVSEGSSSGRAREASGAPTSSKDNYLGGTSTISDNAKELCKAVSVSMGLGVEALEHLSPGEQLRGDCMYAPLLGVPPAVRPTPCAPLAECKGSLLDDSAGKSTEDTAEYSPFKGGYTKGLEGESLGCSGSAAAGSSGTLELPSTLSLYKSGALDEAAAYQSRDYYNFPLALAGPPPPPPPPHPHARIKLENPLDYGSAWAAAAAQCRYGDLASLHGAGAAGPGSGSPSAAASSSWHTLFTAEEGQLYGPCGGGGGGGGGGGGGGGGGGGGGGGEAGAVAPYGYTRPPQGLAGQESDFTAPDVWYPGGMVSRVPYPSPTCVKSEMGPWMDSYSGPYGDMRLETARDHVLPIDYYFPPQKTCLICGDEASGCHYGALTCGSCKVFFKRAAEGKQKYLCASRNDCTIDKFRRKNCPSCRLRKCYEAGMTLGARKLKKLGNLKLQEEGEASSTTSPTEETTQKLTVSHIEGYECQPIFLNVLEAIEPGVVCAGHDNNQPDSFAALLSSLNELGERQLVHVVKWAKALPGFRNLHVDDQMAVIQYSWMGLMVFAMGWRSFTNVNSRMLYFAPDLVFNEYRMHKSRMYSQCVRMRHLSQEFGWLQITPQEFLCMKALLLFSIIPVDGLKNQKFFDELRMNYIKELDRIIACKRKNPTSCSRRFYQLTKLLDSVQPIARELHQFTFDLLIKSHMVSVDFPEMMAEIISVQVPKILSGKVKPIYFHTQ

For `CN(C)CCOC(C)(c1ccccc1)c1ccccn1` (configuration not stated), the Potency entry in experiment [1], in experiment [2], in experiment [3], in experiment [4], in experiment [5] and in experiment [6] was “inactive” in each case. The Potency result in experiment [7], in experiment [8], in experiment [9], in experiment [10], in experiment [11] and in [12] was “inactive” each time. Also, the Potency entry in experiment [13] is “inactive”.
Regarding `NC(=O)n1c(O)c(C(=O)c2cccs2)c2cc(Cl)ccc21`, the Potency result in experiment [1], in experiment [2], in experiment [3], in experiment [4], in [5] and in experiment [6] was “inactive” in each case. Besides, the Potency result in experiment [7], in experiment [14], in experiment [8], in experiment [12] and in experiment [13] was “inactive” each time.
Turning to `Nc1ccc([N+](=O)[O-])cc1O`, the Potency result in experiment [1], in experiment [2], in experiment [3], in [4], in experiment [5] and in experiment [6] was “inactive” throughout. In addition, the Potency result in [7], in [14], in [8] and in experiment [12] was “inactive” each time. In addition, the Potency in experiment [10] is 47.2 µM (active); in [11] it was 55.5 µM (active); in [13], 54.5 µM (active).
For the compound `C/C=C/C=C/C(=O)O`, the Potency entry in experiment [1], in [2], in experiment [3], in [4], in [6] and in experiment [7] was “inactive” throughout. Also, the Potency entry in experiment [8], in [10], in [12] and in experiment [13] was “inactive” throughout. For the same compound, the Potency entry is “inactive and 61.1 µM (active)” in experiment [9]; “inactive and 61.1 µM (active)” in experiment [11].
As to `Cc1ncc([N+](=O)[O-])n1CCO`, the Potency entry in experiment [1], in experiment [2], in experiment [3], in experiment [4], in [5] and in experiment [6] was “inactive” throughout. The Potency entry in [7], in experiment [8], in experiment [9], in [10], in [12] and in [13] was “inactive” in each case. For the same compound, the Potency entry in experiment [11] was “inactive and 61.1 µM (active)”.
With `C1=CC2C3C=CC(C3)C2C1` (configuration not stated), the Potency result in experiment [1], in experiment [2], in experiment [3], in [4], in experiment [5] and in experiment [6] was “inactive” throughout. Further, the Potency result in [7], in experiment [14], in experiment [8], in [12] and in experiment [13] was “inactive” in each case. Also, the Potency in experiment [10] was 47.7 µM (active).
As to `CCOc1ccc(NC(C)=O)cc1`, the Potency entry in [1], in experiment [2], in experiment [3], in experiment [4], in [6] and in experiment [7] was “inactive” in each case. The Potency result in experiment [14], in experiment [15], in experiment [8], in experiment [9], in [10] and in experiment [11] was “inactive” in each case. For the same compound, the Potency entry in experiment [12], in [16], in experiment [13] and in [19] was “inactive” each time. Also, the compound was called inactive in experiment [17] and in experiment [18].
Take `NC(=O)c1cccnc1`: the Potency result in [1], in experiment [2], in [3], in experiment [4], in [6] and in [7] was “inactive” in each case. Moreover, the Potency entry in experiment [14], in [15], in [8], in [9], in [10] and in [11] was “inactive” throughout. Moreover, the Potency result in [12] and in experiment [13] was “inactive” throughout.
For `Cc1c(C(=O)O)c(O)cc2c1C(=O)c1c(O)c([C@@H]3O[C@H](CO)[C@@H](O)[C@H](O)[C@H]3O)c(O)c(O)c1C2=O`, the Potency result in [1], in experiment [2], in [3], in experiment [4], in [6] and in experiment [7] was “inactive” throughout. Besides, the Potency result in experiment [14], in [15], in experiment [8], in experiment [9] and in [12] was “inactive” in each case. The Potency result in experiment [10] is “inactive and 59.6 µM (active) and 54.5 µM (active)”; in experiment [11] it was 53.1 µM (active) and 48.6 µM (active); in [13] it was 59.6 µM (active) and 27.3 µM (active).
As for `C1CCC(C(CC2CCCCN2)C2CCCCC2)CC1` (configuration not stated), the Potency result in [1], in experiment [2], in experiment [3], in [4], in experiment [5] and in experiment [6] was “inactive” in each case. For the same compound, in experiment [7], the Potency result was “inactive”. Moreover, the Potency was 21.3 µM (active) in [8]; 2.66 µM (active) in experiment [9]; 4.73 µM (active) in experiment [10]; 5.96 µM (active) in [11]; 23.9 µM (active) in experiment [12]; 18.8 µM (active) in experiment [13]. Besides, the Potency in experiment [19] was 13.3 µM (active). Besides, the compound was called inactive in experiment [18].
`CC(C)C(=O)Nc1ccc([N+](=O)[O-])c(C(F)(F)F)c1`: the Potency result in experiment [1], in [2], in experiment [3], in experiment [4], in [5] and in experiment [6] was “inactive” each time. In addition, the Potency entry in experiment [7], in experiment [8] and in experiment [13] was “inactive” in each case. In addition, the Potency is 13.3 µM (active) and 44.5 µM (active) and 19.3 µM (active) in [9]; 29.8 µM (active) and 25 µM (active) and 30.6 µM (active) in experiment [10]; 18.8 µM (active) and 22.3 µM (active) and 19.3 µM (active) in experiment [11]; “inactive and 25.2 µM (active) and 49 µM (active)” in experiment [12].
Regarding `Oc1ccccc1`, the Potency entry in experiment [1], in experiment [2], in experiment [3], in experiment [4], in experiment [5] and in experiment [6] was “inactive” each time. Besides, the Potency entry in experiment [7], in experiment [8], in experiment [9], in experiment [10], in [11] and in experiment [12] was “inactive” each time. Also, the Potency entry in experiment [13] is “inactive”.
Regarding `COc1ccc2cc(S(=O)(=O)N[C@H](CC(=O)N[C@H](Cc3ccc(CN4[C@H](C)CCC[C@@H]4C)cc3)C(=O)N(C)C(C)C)c3ccc4c(c3)OCO4)ccc2c1`, the Potency result in experiment [1], in experiment [2], in [3], in experiment [4], in experiment [6] and in [7] was “inactive” throughout. Also, the Potency in experiment [9] was 7.28 µM (active); in experiment [10], 9.17 µM (active); in experiment [11], 5.16 µM (active); in [12], 20.7 µM (active).
For `O=C(O)CC(O)C(=O)O` (configuration not stated), the Potency entry in experiment [1], in [2], in experiment [3], in experiment [4], in [5] and in [6] was “inactive” each time. For the same compound, the Potency entry in experiment [7], in experiment [8], in experiment [9], in experiment [10], in experiment [11] and in [12] was “inactive” throughout. Further, the Potency entry in experiment [13] was “inactive”.
Consider `CC(C)NCC(O)c1ccc(O)c(O)c1` (configuration not stated), for which the Potency entry in experiment [1], in [2], in [3], in [4], in experiment [6] and in experiment [7] was “inactive” in each case. Besides, the Potency result in [14], in [15], in experiment [8], in [12] and in [13] was “inactive” each time. Moreover, the Potency entry in experiment [9] is “inactive and 61.1 µM (active)”; in [10], 61.1 µM (active).
